TRHR agonist = activates the human TRH receptor; P34981; TRHR cells, calcium flux fluo-8, FDSS agonist mode; activation, % at 2 µM; hit rate 0.18% among 360,000
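Agonist-mode FDSS calcium read (Ex 480/Em 530, 1 s cycles) in 1536-well TRHR cells with fluo-8 dye, after 10-cycle baseline and 23 nL compound addition; TRH at EC20 (10 nM final) added afterwards for the enhancer phase.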
D1 agonist = human D1 receptor agonism | AID 504660 | P21728 | activation, % at 2 µM | hit rate 1% among 360,000 | HEK293 T-REx D1 cells, calcium flux, agonist mode
Target sequence (P21728 whole entry, looked up): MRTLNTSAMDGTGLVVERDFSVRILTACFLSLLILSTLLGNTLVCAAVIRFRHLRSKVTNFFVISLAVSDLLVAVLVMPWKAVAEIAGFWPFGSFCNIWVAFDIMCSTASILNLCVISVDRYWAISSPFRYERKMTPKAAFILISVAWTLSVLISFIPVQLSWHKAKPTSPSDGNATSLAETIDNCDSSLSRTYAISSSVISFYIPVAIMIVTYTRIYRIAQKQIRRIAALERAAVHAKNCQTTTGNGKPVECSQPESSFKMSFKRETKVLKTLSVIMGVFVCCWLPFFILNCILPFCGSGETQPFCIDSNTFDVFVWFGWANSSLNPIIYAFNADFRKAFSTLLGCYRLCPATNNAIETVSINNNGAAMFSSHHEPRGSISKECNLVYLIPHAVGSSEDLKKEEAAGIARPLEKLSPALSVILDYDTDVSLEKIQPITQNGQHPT
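Inducible HEK293 T-REx D1 cells, force-coupled to calcium signalling, were plated at 4000 cells/well with tetracycline and held overnight at 30 C. After no-wash calcium dye loading, compound-evoked calcium rise over 180 s flagged agonists.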
TRHR PAM = allosterically enhances the human TRH receptor; P34981; TRHR cells, fluo-8 calcium fluorescence, EC20 TRH enhancement; enhancement, % at 2 µM; hit rate 0.66% among 360,000; AID 493056; in the data active = enhancement above about 30%
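TRHR-expressing cells loaded with fluo-8 calcium dye were read kinetically (ex 480/em 530) during compound addition, then stimulated with an EC20 of TRH (10 nM final). Enhancement of the Gq-mediated intracellular calcium response was scored.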
D1 antagonist = antagonists of human D1 dopamine receptor; P21728; HEK293 TREx D1 cells, calcium flux, dopamine EC80; active compounds read low; activity change, negative = inhibition, % at 10 µM; hit rate 3.2% among 360,000; in the data active = activity change below about -30%
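Calcium flux readout: force-coupled, inducible Hek293 Trex D1 line, cells induced overnight at 30 C with tetracycline, dye-loaded 30–90 min at RT. Antagonism scored against EC80 dopamine challenge given 180 s after compound.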
D1 PAM = potentiators of human D1 dopamine receptor; hit rate 0.036% among 360,000; P21728; HEK293 TREx D1 cells, calcium flux, dopamine EC20 potentiation; potentiation, % at 10 µM; in the data active = potentiation above about 30%
Hits are given with their value; n = inactive; x = no result shown; ! = a repeat was not active. An excerpt weighted towards active compounds, which were near 4.7% of everything screened. Rule as the data show it, unless noted: active = activation above about 30%; inactive = the rest.

SMILES	TRHR agonist	D1 agonist	TRHR PAM	D1 antagonist	D1 PAM
COc1ccc(CC(=O)N2CCc3c([nH]c4ccccc34)C2c2ccc(SC)cc2)cc1 (centres undefined)	n	n	n	-40	n
CC(=O)Nc1ccc2nc3c(=O)n(C)c(=O)n(C)c3nc2c1	n	34	n	n	n
O=C(Cc1ccc(F)cc1)NC1CCSC1=O (centres undefined)	n	n	n	-33	n
CCCCN(CC)CCNC(=O)c1cc2c(-c3ccc(Cl)cc3)nn(C)c2s1	n	66!	n	n	n
Cc1ccc(C)c(N2CCN(CCCNC(=O)Cn3ncc4c([nH]c5ccccc54)c3=O)CC2)c1	n	n	n	n	n
O=C(c1cccn1-c1nnc(N2CCCC2)s1)N1CCN(c2ccc(Cl)cc2)CC1	n	n	n	n	n
CN1CCN(C(=O)CCS(=O)(=O)c2cc3c(cc2Cl)NC(=O)CO3)CC1	n	n	39	n	n
O=C(NCc1ccccc1)c1nc2ccccc2s1	n	n	n	-38.7	n
S=C(NCC1CCCO1)N1CCN(c2nc(-c3ccc(Cl)cc3)cs2)CC1 (centres undefined)	n	n	n	-30	n
CN1/C(=C\C(=O)COC(=O)c2ccc(O)c(O)c2)C(C)(C)c2ccccc21	n	n	n	n	n
CCCSC1=C(C#N)C(c2ccc(O)c(OC)c2)CC(=O)N1 (centres undefined)	n	n	n	-53	x
CCN(CC)c1ccc(NC2=C(Cl)C(=O)c3ccccc3C2=O)cc1	n	n	n	-39	n
CCOc1ccc(C2=CC(c3cc(Br)ccc3F)n3ncnc3N2)cc1Cl (centres undefined)	n	n	n	-85.5	n
CCOc1ccccc1Cn1c(=O)sc2ccccc21	n	n	n	n	n
CC(C)CCNC(=O)c1csc2c1CCCCC2	n	n	n	n	n
CCC1CCCCN1CCNC(=O)C1CCN(S(=O)(=O)c2cccc3nsnc23)CC1 (centres undefined)	n	n	n	n	35.4
Cc1ccc(CSC2=NC(C)(C)Nc3ccccc32)c(C)c1	n	n	n	n	n
Cn1nnnc1SCCNCc1ccc(OCc2ccccc2Cl)cc1	n	98	n	n	n
O=C(COC(=O)c1cccc([N+](=O)[O-])c1)c1ccc2c(c1)OCO2	n	n	n	n	n
Cc1oc(-c2ccc(C(=O)NCCc3ccc(Cl)cc3)cc2)nc1CSc1ccccc1	n	31.9	n	n	n
Cc1c(C(=O)NCc2c(F)cc(F)cc2F)oc2ccc(S(=O)(=O)N3CCOCC3)cc12	n	n	n	-45	n
CC(=O)c1c(C)[nH]c(C(=O)OCC(=O)N2c3ccccc3NC(=O)C2(C)C)c1C	n	n	n	n	n
Cc1cc(N2CCN(c3ccc(F)cc3)CC2)n2nc(-c3ccc(Cl)cc3)nc2n1	n	n	n	n	n
COc1ccc2cc3cc(C(=O)Nc4ccccc4N4CCN(C)CC4)oc3nc2c1	n	n	n	-41	n
Cc1ccc(Cn2c3ccccc3c3cnn(CC(=O)Nc4cc(Cl)ccc4C)c(=O)c32)cc1	n	n	45	n	n
SMILES	TRHR agonist	D1 agonist	TRHR PAM	D1 antagonist	D1 PAM
O=C(Nc1cccc(F)c1)c1ccc(S(=O)(=O)N2CCCCC2)cc1	n	n	n	-43	n
Cc1ccc(CN2CCCn3nc(C(=O)NC(C)C)cc3C2=O)cc1	n	n	n	n	n
COC(=O)C(CCSC)NC(=O)c1c(C)oc2ncn(CC(C)C)c(=O)c12 (centres undefined)	n	n	n	n	n
Nc1nc(-c2ccccc2)c(-c2ccccc2)s1	n	n	n	n	n
CN(c1ccc(OCC(=O)OCC(=O)Nc2ccc(F)cc2)cc1)S(=O)(=O)c1ccc(Cl)cc1	n	n	n	-56	n
C=C(C)Cn1c(=O)c2c(nc3n2CCCN3Cc2ccccc2)n(C)c1=O	n	n	n	n	n
Cc1ccc(NC(=O)c2ccc(Cl)c(S(=O)(=O)N3CCCC3)c2)nc1	n	n	n	n	n
CCOC(=O)c1ccc(Oc2nc(NC)nc(SC)n2)cc1	n	n	n	-34	n
Cn1nnnc1Sc1ncnc2scc(-c3cccc(C#N)c3)c12	n	n	n	n	n
Cc1sc(NC(=O)C2CCCCC2C(=O)O)c(C(N)=O)c1C (centres undefined)	n	n	n	-37	n
CN(C(=S)Nc1ccc(Oc2ccccc2)cc1)C1CCCCC1	n	n	n	-33	n
CC1CN(C(=O)N2CCC(C(=O)NCc3cccs3)CC2)c2cc(Cl)ccc2O1 (centres undefined)	n	n	n	n	n
O=C(Cn1cc(CNCc2ccccc2)nn1)Nc1cc(C(F)(F)F)ccc1Cl	n	n	n	n	n
COc1cccc(C(=O)NCCSc2c(C)[nH]c3ccccc23)c1OC	n	n	n	-37.9	n
Cc1cc(C)c(S(=O)(=O)Nc2ccccn2)c(C)c1	n	n	n	n	n
Cc1oc(C(C)(C)C)cc1C(=O)Nc1ccc2c(c1)OCO2	n	n	n	-32.3	n
CCOc1ccccc1CNS(=O)(=O)c1ccc2c(c1)CCCN2C(C)=O	n	n	n	-50	n
CCOC(=O)c1sc(NC(=O)CN2C(=O)NC3(CCCCCCC3)C2=O)c(C(=O)OCC)c1C	n	n	n	n	n
COC(=O)CCC(=O)c1ccc(OC)c(Cl)c1	n	n	n	-34	n
O=C(NC(=S)N1CCN(C/C=C/c2ccccc2)CC1)c1ccc(F)cc1	n	n	n	n	n
COC(=O)C1=C(C)N(Cc2ccco2)C(=O)N[C@H]1c1ccc(Br)cc1	n	n	n	n	n
Cc1cccc(S(=O)(=O)N2CCN(Cc3ccc4c(c3)OCO4)CC2)c1	n	n	n	-34	n
Cc1ccc(S(=O)(=O)CC(=O)Nc2nc3c(C)cc(C)cc3s2)cc1	n	n	n	x	n
Cc1ccc(C)c(NC(=O)C(CC(=O)O)C2CCCO2)c1 (centres undefined)	n	n	n	n	n
Cc1cccn2c(=O)c(C(=O)NCc3ccc(F)cc3)c(O)nc12	n	n	n	n	n
SMILES	TRHR agonist	D1 agonist	TRHR PAM	D1 antagonist	D1 PAM
Cc1nn(-c2ccccc2)c2c1C(=O)N(c1ccccc1)C(=O)C(C)(C)C2	n	n	n	-40	n
CCOC(=O)c1c(C)[nH]c(C(=O)O)c1C	n	n	n	n	n
COc1ccc(N2CCN(C(=O)CCS(=O)(=O)c3ccc(OC)cc3)CC2)cc1	n	n	n	n	n
C=CCn1cccc(C(=O)Nc2ccc(OCC)cc2)c1=O	n	n	n	n	n
Cc1ccc(S(=O)(=O)NNC(=O)c2sccc2-n2cccc2)cc1	n	n	n	-43	n
OC1CCCN(CC(O)COc2ccc(-c3ccccc3)cc2)C1 (centres undefined)	n	30.4	n	n	n
COCCNC(=O)CN1C(=O)COc2ccc(S(=O)(=O)N3CC(C)CC(C)C3)cc21 (centres undefined)	n	n	n	n	n
COc1ccc(NC(=O)NC2CCCc3ccccc32)cc1 (centres undefined)	n	n	n	-43	n
CNC(=O)c1c[nH]c2ccc(S(=O)(=O)Nc3cccc(SC)c3)cc2c1=O	n	n	n	-86	n
O=C(C1CCN(S(=O)(=O)Cc2ccccc2)CC1)N1CCN(c2ccccc2)CC1	n	n	n	-61	n

Compound activity: PubChem, National Center for Advancing Translational Sciences (NCATS)
